# Inconclusive results are not listed. A call without a number means that no potency is given here. Some structures have more than one record in an assay (separate samples or runs), and their calls can disagree. Active and inactive are the calls of the source. Calls follow the shape of the dose curve; as a rule, active = well fitted cell-killing curve with a large enough effect in the repeat runs; inconclusive = weak or mixed curves, or effect the other way; inactive = no such curve, though single readings can be large or run the other way.
# Assay: qHTS assay to identify small molecule agonists of the vitamin D receptor (VDR) signaling pathway - cell viability counter screen (AID 743224); also: nearly all actives have a fitted effect of over 50% in size
# Details: VDR-bla HEK293T viability, CellTiter-Glo luminescence, 16 h; series mostly up to 62.6 µM
# Source text: U.S. Tox21 Program National Center for Advancing Translational Sciences [NCATS] NIH Chemical Genomics Center [NCGC] U.S. Environmental Protection Agency [EPA] National Institutes of Environmental Health Sciences [NIEHS] National Toxicology Program [NTP] U.S. Food and Drug Administration [FDA] Tox21 Assay Overview: The vitamin D receptor (VDR), a member of nuclear hormone receptor superfamily, plays a critical role in calcium homeostasis and bone metabolism. It is also involved in cell differentiation and growth, and thrombogenicity. […] The cytotoxicity of the Tox21 compound library against the VDR-bla cell line was tested in parallel by measuring the cell viability using CellTiter-Glo assay (Promega, Madison, WI) in the same wells.
# Tox21 Assay Protocol Summary: VDR-bla cells were dispensed at 2,000 cells/6 uL/well into black wall/clear-bottom 1536-well plates using a Multidrop Combi (Thermo Fisher Scientific, Waltham, MA) dispenser. After the assay plates were incubated at a 37C and 5% CO2 for 4 h, 23 nL of compounds dissolved in DMSO, positive controls or DMSO only was transferred to the assay plate by a Pintool station (Kalypsys, San Diego, CA). The plates were incubated at 37C and 5% CO2 for 16 h. After 1 uL of LiveBLAzerTM B/G FRET substrate was added using a Bioraptr Flying Reagent Dispenser (FRD) workstation (Beckman Coulter, Indianapolis, IN, USA), the plates were incubated at room temperature for 2 h, and fluorescence intensity was measured by an Envision plate reader (PerkinElmer, Shelton, CT). For cell viability readout that measures cytotoxicity, 3 ul/well of CellTiter-Glo reagent was added into the assay plates using a FRD. After 30 min incubation at room temperature, the luminescence intensity in the plates was measured using a ViewLux (PerkinElmer) plate reader.
# Potency is read from the fitted curve at half-maximal effect.
row,SMILES,Potency
1,CCCOC(=O)c1ccc(N)cc1,inactive
2,CCCCN(CCCC)CCCOC(=O)c1ccc(N)cc1,inactive
3,O=C(O)Cc1ccc(-c2ccccc2)cc1,inactive
4,O=C(O)c1snc(Cl)c1Cl,inactive
5,CCOc1cc(N)c(Cl)cc1C(=O)NCC1CN(Cc2ccc(F)cc2)CCO1 (stereo not given),inactive
6,CCCCC(CC)COC(=O)COc1ccc(Cl)cc1C (stereo not given),inactive
7,CCOC(=O)OCC,inactive
8,CCCCCC=CCC=CCCCCCCCC(=O)OCC,29.8 µM (active)
9,CC(C)(C)C(=O)O,inactive
10,CCCOC(=O)c1ccc(C(=O)OCCC)nc1,inactive
11,CCCCN(CCCC)C(=S)SSC(=S)N(CCCC)CCCC,12.2 µM (active)
12,CC(C)(O)c1ccccc1CC[C@@H](SCC1(CC(=O)O)CC1)c1cccc(/C=C/c2ccc3ccc(Cl)cc3n2)c1,inactive
13,CCOC(=O)/C=C/C(=O)O,inactive
14,C=CC(C)=CCC=C(C)C,inactive
15,CCCCCCCCSCCO,inactive
16,Oc1cc(O)c(Cl)cc1Cl,inactive
17,O=C(NCCCN1CCOCC1)c1ccc(Cl)cc1,inactive
18,O=C(CS)OCCOC(=O)CS,inactive
19,c1ccc(COCc2ccccc2)cc1,inactive
20,CC(CCc1ccc2c(c1)OCO2)NN (stereo not given),inactive

row,SMILES,Potency
1,Cc1oncc1C(=O)Nc1ccc(C(F)(F)F)cc1,38.9 µM (active) and inactive
2,C/C(=N/NC(=O)c1ccncc1)C(=O)O,inactive
3,CCOC(=O)C(C)Oc1ccc(Oc2nc3ccc(Cl)cc3o2)cc1 (stereo not given),inactive
4,CC1CC(O)CC(C)(C)C1 (stereo not given),inactive
5,Nc1c(I)cc(I)c(C(=O)N(CCC(=O)O)c2ccccc2)c1I,inactive
6,CCOC(=O)c1ccccc1OC,inactive
7,C[N+]1(C)CCC(=C(c2ccccc2)c2ccccc2)CC1,inactive
8,CC(C)(C)C(=O)C(Oc1ccc(Cl)cc1)n1ccnc1 (stereo not given),inactive
9,COC(=O)c1cc(Cl)ccc1NS(=O)(=O)C(F)(F)F,inactive
10,CC(=O)OCC(=O)[C@H]1CC[C@H]2[C@@H]3CCC4=CC(=O)CC[C@]4(C)[C@H]3CC[C@]12C,inactive
11,CC(C)(C)CC(C)(C)c1ccc(OCCO)cc1,38.7 µM (active)
12,CCC(C)(O)CCC=C(C)C (stereo not given),inactive
13,N#C[C@@H]1C[C@@H]2C[C@@H]2N1C(=O)[C@@H](N)C12CC3CC(CC(O)(C3)C1)C2,inactive
14,CCn1cc(C(=O)O)c(=O)c2cc(F)c(N3CCNCC3)nc21,inactive
15,CO/N=C1\CN(c2nc3c(cc2F)c(=O)c(C(=O)O)cn3C2CC2)CC1CN (stereo not given),inactive
16,O=S(=O)(c1ccccc1)c1ccc(Cl)cc1,inactive
17,C=CC(=C)CCCC(C)(C)OC(C)=O,inactive
18,Cc1cc(OI)c(C(C)C)cc1-c1cc(C(C)C)c(OI)cc1C,inactive
19,O=C(O)c1ccccc1NCCc1ccccc1,inactive
20,O=C(N[C@@H](c1ccccc1)[C@@H]1CCCCN1)c1cccc(C(F)(F)F)c1Cl,30.9 µM (active)

# Source: PubChem BioAssay (Tox21)
